Data on eight compounds can be found in PubChem BioAssay (NCI).

Test systems include MOLT-4 leukemia; SR leukemia; RPMI-8226 leukemia; OVCAR-8 ovarian; OVCAR-5 ovarian; OVCAR-4 ovarian; SK-OV-3 ovarian; IGROV1 ovarian; OVCAR-3 ovarian; HS 578T breast; NCI/ADR-RES ovarian; T-47D breast; BT-549 breast; MDA-MB-435 melanoma; SW-620 colon; MCF7 breast; HCT-116 colon; HCC-2998 colon; KM12 colon.
Test in all cases: NCI-60 one-dose screen, 48 h (100 = growth as untreated, 0 = no growth, -100 = all killed)
Conditions in all cases: 10 µM unless noted

Each structure is given as a SMILES string. This is part of a sample that, as a whole, favours compounds with a hit. Of some 83,000 tested, about 20% had one in any assay.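 Note: values are percent growth. 100 is the growth of untreated cells, values between 100 and 0 indicate rising inhibition; between -100 and 0 indicates cell death.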 Unmarked numbers belong to inactive results. The source made the active and inactive calls. How the source made its calls: active means growth percent below 10; inactive means the rest.

In the case of `CC(=O)O[C@H](C[C@H](C(C)C)N(C)C(=O)[C@@H](NC(=O)[C@H]1CCCCN1C)C(C)C)c1nc(C(=O)N[C@@H](Cc2ccccc2)C[C@H](C)C(=O)O)c(CCOCc2ccccc2)s1`, the growth with MOLT-4 leukemia is 11%; in the assay with SR leukemia, 9.77% (active); in the assay with RPMI-8226 leukemia, -3.42% (active); in the assay on OVCAR-8 ovarian, 10.8%; in the assay on OVCAR-5 ovarian, 35.7%; in the assay with OVCAR-4 ovarian, 37%. Further, the growth in the assay with SK-OV-3 ovarian was 44.6%; in the assay with IGROV1 ovarian it was 10.7%; in the assay on OVCAR-3 ovarian it was -6.07% (active); in the assay on HS 578T breast, 11.4%; in the assay on NCI/ADR-RES ovarian, 9.71% (active); in the assay on T-47D breast, 62.4%. Further, the growth was -36.6% (active) with BT-549 breast; -49.7% (active) with MDA-MB-435 melanoma; 28.3% in the assay with SW-620 colon; 25.9% with MCF7 breast; -22.2% (active) with HCT-116 colon; 16.3% in the assay with HCC-2998 colon. Further, the growth in the assay with KM12 colon is 5.5% (active).
For the compound `O=C(CC1(O)C(=O)N(Cc2ccccc2)c2ccc(Cl)cc21)c1ccc(C(=O)NCC2CCC3(CC2)OOC2(CCCCC2)OO3)cc1` (configuration not stated), the growth is -50.5% (active) in the assay on MOLT-4 leukemia; -44.2% (active) with SR leukemia; -27.7% (active) with RPMI-8226 leukemia; -27.5% (active) with OVCAR-8 ovarian; 5.96% (active) with OVCAR-5 ovarian; -40.2% (active) in the assay with OVCAR-4 ovarian. Also, the growth with SK-OV-3 ovarian was 68%; with IGROV1 ovarian, -35.2% (active); in the assay with OVCAR-3 ovarian, -83.8% (active); in the assay on HS 578T breast, -4.46% (active); with NCI/ADR-RES ovarian it was -42.7% (active); in the assay on T-47D breast, -56% (active). For the same compound, the growth in the assay on BT-549 breast is 11.8%; with MDA-MB-435 melanoma, -67.8% (active); in the assay with SW-620 colon, -56.5% (active); with MCF7 breast, 17.4%; in the assay on HCT-116 colon, 3.72% (active); in the assay with HCC-2998 colon, 67.6%. In addition, the growth with KM12 colon was -67.3% (active).
For `Cc1ccc(Nc2nc3c(s2)C2=CC[C@@H]4[C@H](CC[C@]5(C)C(=O)CC[C@@H]45)[C@@]2(C)CC3)cc1`, the growth with MOLT-4 leukemia was 12.3%; in the assay on SR leukemia, 12.9%; in the assay on RPMI-8226 leukemia it was -15.8% (active); in the assay with OVCAR-8 ovarian, 58.4%; in the assay on OVCAR-5 ovarian it was 72.4%; in the assay on OVCAR-4 ovarian it was 44.8%. The growth in the assay with SK-OV-3 ovarian was 36.6%; in the assay with IGROV1 ovarian, 65%; in the assay with OVCAR-3 ovarian, 16.7%; with HS 578T breast, 28.1%; with NCI/ADR-RES ovarian, 57.2%; in the assay with T-47D breast it was 43.8%. Further, the growth in the assay with BT-549 breast was 24.7%; in the assay with MDA-MB-435 melanoma, 44.3%; with SW-620 colon, 0.485% (active); in the assay with MCF7 breast, 13.9%; in the assay with HCT-116 colon it was -25.4% (active); in the assay on HCC-2998 colon it was 78.2%. Also, in the assay with KM12 colon, the growth was 34.7%.
Turning to `C=CCCCN=C=S`, the growth in the assay with MOLT-4 leukemia was 40.7%; in the assay on SR leukemia, 27%; in the assay on RPMI-8226 leukemia, 49%; in the assay with OVCAR-8 ovarian, 89.6%; in the assay with OVCAR-5 ovarian it was 86.9%; with OVCAR-4 ovarian it was 88.8%. Besides, the growth in the assay on SK-OV-3 ovarian is 70.7%; in the assay with IGROV1 ovarian, 72%; with OVCAR-3 ovarian it was 57.8%; with HS 578T breast, 98%; with NCI/ADR-RES ovarian, 87.2%; with T-47D breast, 47.3%. Moreover, the growth is 67.1% in the assay on BT-549 breast; 61.2% in the assay with MDA-MB-435 melanoma; 66.5% in the assay on SW-620 colon; 40.5% in the assay on MCF7 breast; 44.7% in the assay on HCT-116 colon; 102% in the assay on HCC-2998 colon. Besides, in the assay on KM12 colon, the growth was 49.9%.
`COc1cc2c(cc1OCCCn1c(-c3ccccn3)nc3ccccc31)N=C[C@@H]1CCCN1C2=O`: the growth is 8.22% (active) with MOLT-4 leukemia; 3.55% (active) in the assay on SR leukemia; -37.5% (active) in the assay on RPMI-8226 leukemia; 25.5% with OVCAR-8 ovarian; 2.58% (active) in the assay with OVCAR-5 ovarian; 15.6% in the assay on OVCAR-4 ovarian. In addition, the growth in the assay on SK-OV-3 ovarian was 30.8%; in the assay with IGROV1 ovarian, -62.3% (active); in the assay with OVCAR-3 ovarian, 2.94% (active); with HS 578T breast it was -2.53% (active); with NCI/ADR-RES ovarian, 3.97% (active); in the assay with T-47D breast, 35.4%. Besides, the growth with BT-549 breast is -17.1% (active); with MDA-MB-435 melanoma, -23.6% (active); in the assay with SW-620 colon, 0.272% (active); in the assay on MCF7 breast, 1.32% (active); in the assay on HCT-116 colon it was -14.4% (active); with HCC-2998 colon, 2.04% (active). In the assay with KM12 colon, the growth was -31.7% (active).
For `CCCCCCCCC(CO)NCCc1ccccc1` (configuration not stated), the growth in the assay on MOLT-4 leukemia was 60.5%; in the assay with SR leukemia it was 76.7%; with RPMI-8226 leukemia it was 80.4%; with OVCAR-8 ovarian, 81.1%; in the assay on OVCAR-5 ovarian, 101%; with OVCAR-4 ovarian, 108%. The growth was 102% in the assay on SK-OV-3 ovarian; 105% in the assay with IGROV1 ovarian; 107% with OVCAR-3 ovarian; 106% in the assay with HS 578T breast; 112% with NCI/ADR-RES ovarian; 96% with T-47D breast. Also, the growth in the assay with BT-549 breast is 114%; in the assay on MDA-MB-435 melanoma, 103%; with SW-620 colon, 96.2%; in the assay on MCF7 breast it was 103%; in the assay with HCT-116 colon it was 78.8%; in the assay on HCC-2998 colon, 111%. For the same compound, the growth in the assay with KM12 colon was 99.9%.
For the compound `CC[C@H](C)[C@H](NC(=O)N[C@@H](C)c1ccccc1)C(=O)N(C)[C@H](C[C@@H](OC(C)=O)c1nc(C(=O)N[C@@H](Cc2ccccc2)C[C@H](C)C(=O)OC)cs1)C(C)C`, the growth in the assay with MOLT-4 leukemia was 21.7%; with SR leukemia it was 3.11% (active); with RPMI-8226 leukemia it was 16.1%; in the assay with OVCAR-8 ovarian, 11.6%; in the assay with OVCAR-5 ovarian, 17.8%; in the assay on OVCAR-4 ovarian, 37.1%. Also, the growth is 36.1% in the assay on SK-OV-3 ovarian; 24.1% with IGROV1 ovarian; -36.6% (active) with OVCAR-3 ovarian; 0.903% (active) in the assay with HS 578T breast; 50% with NCI/ADR-RES ovarian; 76.7% in the assay with T-47D breast. For the same compound, the growth in the assay with BT-549 breast was 10.5%; in the assay on MDA-MB-435 melanoma it was -41.7% (active); in the assay with SW-620 colon, 16.8%; in the assay on MCF7 breast, 17.5%; with HCT-116 colon, 9.92% (active); with HCC-2998 colon, 23.7%. Besides, in the assay with KM12 colon, the growth was 2.6% (active).
For the compound `CCC[CH2][Sn]([CH2]CCC)([CH2]CCC)[O]c1ccc(Cl)cc1Cl`, the growth in the assay on MOLT-4 leukemia is -6.07% (active); in the assay with SR leukemia it was -30.4% (active); in the assay with RPMI-8226 leukemia, -9.16% (active); in the assay with OVCAR-8 ovarian, -48.1% (active); in the assay with OVCAR-5 ovarian it was -66.3% (active); with OVCAR-4 ovarian, -100% (active). In addition, the growth in the assay with SK-OV-3 ovarian was -97.5% (active); with IGROV1 ovarian it was -66.9% (active); in the assay on OVCAR-3 ovarian, -100% (active); in the assay with HS 578T breast, -10.3% (active); in the assay with NCI/ADR-RES ovarian, -84.6% (active); in the assay on T-47D breast, -84% (active). In addition, the growth was -81.7% (active) in the assay on BT-549 breast; -60.7% (active) in the assay on MDA-MB-435 melanoma; -92.9% (active) with SW-620 colon; -93% (active) in the assay on MCF7 breast; -79.9% (active) with HCT-116 colon; -95.4% (active) in the assay with HCC-2998 colon. In addition, the growth in the assay on KM12 colon was -94.2% (active).
